Data reported in PubChem BioAssay AID1850 (Southern Research Specialized Biocontainment Screening …, 2009).
Values joined by “and” are separate entries in the source; they are usually repeats but may differ in a detail not shown here. Equal values may be shown once. In all, about 310,000 compounds went through this assay and about 1,000 (0.32%) were called active. The rule behind the calls is not given here. These entries were drawn from the full list. Potency and affinity values are given separately.

Experiment: PhoP regulon inhibitors, Salmonella typhi PhoP promoter GFP reporter, confirmatory (AID 1850);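 note: 0% = induced wells with vehicle and 100% = uninduced wells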
Conditions: fluorescence, 4 h, at 50 µM, active compounds read high

| SMILES | inhibition |
| --- | --- |
| CCn1nc(C(=O)OCC(=O)N(CC(C)C)c2c(N)n(Cc3ccccc3)c(=O)[nH]c2=O)c2ccccc2c1=O | -10.1% (inactive) |
| Cc1csc(NC(=O)CSc2nnc3c4ccccc4nc(C(C)(C)C)n23)n1 | -6.02% (inactive) |
| CN(C)/C=C/c1onc(-c2c(F)cccc2Cl)c1C#N | -0.05% (inactive) |
| COc1ccc(-n2c(-c3ccc(Br)cc3)c[n+]3c2CCc2ccccc2-3)cc1 | 13.6% (inactive) |
| Brc1ccc(-c2cn3c(n2)CCc2ccc4cccnc4c2-3)cc1 | 1.82% (inactive) |
| COc1ccc(-c2nc(CS(=O)(=O)CC(=O)Nc3cccc(C(C)=O)c3)c(C)o2)cc1 | -8.19% (inactive) |
| CC(=O)c1ccc(O)c(CSc2nncn2C)c1 | -0.79% (inactive) |
| COC(=O)C1=C(C)N(Cc2ccccc2)C(=NCc2ccccc2)N[C@H]1c1cccc(F)c1 | -0.78% (inactive) |
| COC(=O)C1=C(C)N(Cc2ccccc2)C(=NCc2ccc(OC)cc2)N[C@H]1c1cccc(F)c1 | 10.3% (inactive) |
| CCCNC(=O)c1cc(-c2ccccc2)c(N2CCCCC2)s1 | 9.44% (inactive) |
| CCCCc1ccc(NC(=O)CSc2nc(=O)n(CCN(C)C)c3c2CCC3)cc1 | 11.9% (inactive) |
| Cc1cccc(NC(=O)c2cc(S(=O)(=O)N(C)c3ccc(F)cc3)ccc2Cl)n1 | 8.42% (inactive) |
| c1ccc(Nc2ccccn2)nc1 | -2.23% (inactive) |
| Oc1ccccc1Nc1ccccn1 | -1.96% (inactive) |
| Cc1ccc(S(=O)(=O)N2CCC(C(=O)O)CC2)cc1 | -0.71% (inactive) |
| CCOCCCn1c(=S)[nH]c2cc(C(=O)NCCc3ccc(OC)c(OC)c3)ccc2c1=O | 3.11% (inactive) |
| CCCC(CCC)C(=O)Nc1ccc2c(c1)N(C(=O)CN1CCN(C)CC1)c1ccccc1CC2 | 5.91% (inactive) |
| Cc1ccc(NC(=O)c2ccccc2)cc1 | -5.33% (inactive) |
| COC(=O)/C(=C\C(=O)c1ccccc1)Nc1ccc(OC)cc1 | -7.68% (inactive) |
| C/C(=C\C(=O)c1ccccc1)Nc1ccc(O)cc1 | -9.8% (inactive) |
| Cc1ccc(NC(=O)NNC(=O)c2ccccc2)cc1 | 1.31% (inactive) |
| O=C(NCc1ccc(Cl)cc1)N1CCc2ccccc2C1 | 2.15% (inactive) |
| COc1ccc2c(c1)CC/C(=C\c1ccc(C)o1)C2=O | -3.7% (inactive) |
| CC1Cc2ccccc2N1Cc1nc2scc(-c3cccs3)c2c(=O)[nH]1 (stereo not drawn) | 0.2% (inactive) |
| CC1CC(C)CN(C(=O)COC(=O)c2ccc[nH]c2=O)C1 (stereo not drawn) | -8.36% (inactive) |

| SMILES | inhibition |
| --- | --- |
| O=C(OCC(=O)N1CCOCC1)c1ccccc1O | 5.57% (inactive) |
| CCCC(=O)N1CCN(c2nc3ccccc3s2)CC1 | -3.88% (inactive) |
| Cc1ccc2c(Cl)cc(Cl)c(OCC(=O)NC(C)(C)C)c2n1 | -16.9% (inactive) |
| Cc1ccc2c(Cl)cc(Cl)c(OCC(=O)N(C(C)C)C(C)C)c2n1 | -1.43% (inactive) |
| COc1cccc(C(=O)NC2CCCc3ccccc32)c1OC (stereo not drawn) | -9.26% (inactive) |
| CS(=O)(=O)N(CCc1ccccc1)CC(=O)N1CCN(c2ccccc2)CC1 | -4.94% (inactive) |
| COc1ccc(CCNC(=O)COC(=O)C23CC4CC(CC(C4)C2)C3)cc1 | -12.8% (inactive) |
| CCc1ccccc1NC(=S)N1CCCCCC1 | -5.25% (inactive) |
| O=C(Cn1cncn1)N/N=C/c1cccc2ccccc12 | -7.61% (inactive) |
| O=C(Cn1cncn1)N/N=C/c1ccccc1Cl | -13.1% (inactive) |
| Cc1cc([N+](=O)[O-])nn1CC(=O)N/N=C/c1ccc(O)cc1O | 18.8% (inactive) |
| Cc1cc([N+](=O)[O-])nn1CC(=O)N/N=C/c1ccccc1Br | 13.2% (inactive) |
| O=C(NCC1CCCO1)c1cccc(Oc2ccccc2)c1 (stereo not drawn) | -8.15% (inactive) |
| O=C(O)c1cccc(N/N=C/c2cc(Br)cc(Br)c2O)c1 | -6.95% (inactive) |
| Cc1cccc(N=Cc2cc(Br)cc(Cl)c2O)c1 | 10.7% (inactive) |
| CN(C)c1ccc(C(=O)N/N=C/c2cc(Br)cc(Br)c2O)cc1 | -1.06% (inactive) |
| Oc1c(Br)cc(Br)cc1C=Nc1cccnc1 | 7.09% (inactive) |
| O=C(O)c1ccccc1N/N=C/c1cc(Br)cc(Br)c1O | 5.52% (inactive) |
| Brc1cccc(C=Nc2cccc3ncccc23)c1 | -0.83% (inactive) |
| Cc1onc(-c2ccccc2Cl)c1C(=O)Nc1ccccc1C(N)=O | 7.75% (inactive) |
| O=C(Nc1nnc(-c2ccc(F)cc2)s1)c1ccco1 | 2.98% (inactive) |
| O=C(O)/C(=C\c1cccs1)c1ccc(F)cc1 | -11.8% (inactive) |
| CNC(=O)C1C2C=CC3(O2)C1C(=O)N(CCOC)C3C(=O)NCc1ccc(OC)cc1 (stereo not drawn) | 16.8% (inactive) |
| CC1CCCCC1NC(=O)CN(C)S(=O)(=O)c1cccc2cccnc12 (stereo not drawn) | 10.4% (inactive) |
| CC(=O)c1c(C(C)=O)c(C)n(-c2ccc(N)c(C)c2)c1C | -3.65% (inactive) |

| SMILES | inhibition |
| --- | --- |
| Cc1ccc(C)c(/C=C/C(=O)c2ccccc(=O)c2O)c1 | -3.4% (inactive) |
| Cc1ccc(/C=C/C(=O)c2ccccc(=O)c2O)c(C)c1 | -6.97% (inactive) |
| CCC(C)NC(=O)CSc1nc2ccc(N3CCOCC3)cc2c(=O)n1CCc1ccccc1 (stereo not drawn) | -0.99% (inactive) |
| Cc1cc(C(=O)N/N=C/c2c(C)n(C)c3ccccc23)n[nH]1 | -9.94% (inactive) |
| O=C(O)[C@@H]1CC(O)CN1C(=O)CCc1c[nH]c2ccccc12 (stereo partly drawn) | 6.6% (inactive) |
| COc1cc(Cl)cc2c1Sc1ccccc1/C2=C/CCN(C)C | -4.02% (inactive) |
| CN(C)CC/C=C1/c2ccc(F)cc2Sc2ccc(Cl)cc21 | -10.8% (inactive) |
| COc1cc2c(cc1Cl)/C(=C\CCN(C)C)c1ccccc1S2 | 2.09% (inactive) |
| CN(C)CC/C=C1/c2ccccc2Sc2c(O)cc(Cl)cc21 | 14.1% (inactive) |
| CN(C)CC/C=C1/c2ccccc2Sc2ccc(Cl)cc21 | 21% (inactive) |
| CN(C)CC/C=C1\c2cc(F)ccc2CSc2ccccc21 | 1.61% (inactive) |
| CN(C)CC/C=C1/c2cc(F)ccc2CSc2ccc(F)cc21 | -7.52% (inactive) |
| CN(C)CC/C=C1\c2cc(Cl)ccc2Sc2cc(F)c(F)cc21 | 10.9% (inactive) |
| Cc1cccc(OCCCC(=O)Nc2ccc(S(N)(=O)=O)cc2)c1 | -6.31% (inactive) |
| CCCCCCSc1ccc(-c2nc3ccccn3c2NCCCC)cc1 | -1.64% (inactive) |
| CC(C)CC(=O)c1c[nH]c(C(=O)NCCCN2CCOCC2)c1 | 0.393% (inactive) |
| CCc1nnc(NC(=O)C=C(C)C)s1 | -12.1% (inactive) |
| O=C(CSc1nccn1-c1ccccc1)NCc1ccc(F)cc1 | 5.7% (inactive) |
| Cc1cc(C)cc(NC(=O)N2CCC(NC(=O)c3ccco3)CC2)c1 | -4.45% (inactive) |
| COc1cc(C2(O)CCCCC2C)cc(OC)c1OC (stereo not drawn) | 0.64% (inactive) |
| CC(C)C(C(=O)NCc1ccco1)N(Cc1ccco1)C(=O)CNS(=O)(=O)c1ccc(F)cc1 (stereo not drawn) | -1.96% (inactive) |
| COc1ccc(Cl)cc1NC(=S)NCc1cccs1 | -1.43% (inactive) |
| Cc1ccc(NC(=O)c2cc(NC(=O)C3CC=CCC3C(=O)O)ccc2N2CCOCC2)cc1 (stereo not drawn) | -15.3% (inactive) |
| C/C(=N\NC(=O)c1ccc(F)cc1)c1ccc(NC(=O)Cc2ccccc2)cc1 | -10.7% (inactive) |
| COc1ccc(-c2cc(C(=O)NCC3CCCO3)c3ccccc3n2)c(OC)c1 (stereo not drawn) | -4% (inactive) |

| SMILES | inhibition |
| --- | --- |
| COc1cccc(-c2nc(NCC3CCCO3)c3ccccc3n2)c1O (stereo not drawn) | 0.02% (inactive) |
| COc1ccccc1Nc1nc(NCC2CCCO2)c2ccccc2n1 (stereo not drawn) | 29.6% (inactive) |
| Oc1ccccc1-c1nc(NCC2CCCO2)c2ccccc2n1 (stereo not drawn) | -0.56% (inactive) |
| Oc1ccc(Cl)cc1Nc1nc(NCC2CCCO2)c2ccccc2n1 (stereo not drawn) | 3.79% (inactive) |
| COc1ccc(S(=O)(=O)Nc2nc3ccccc3nc2NCC2CCCO2)cc1 (stereo not drawn) | -1.23% (inactive) |
| c1ccc2c(NCC3CCCO3)nc(N3CCOCC3)nc2c1 (stereo not drawn) | 0.7% (inactive) |
| Oc1ccccc1Nc1nc(NCC2CCCO2)c2ccccc2n1 (stereo not drawn) | 19.4% (inactive) |
| O=C1CN=C(c2ccc[nH]2)c2cc(Cl)ccc2N1 | -4.67% (inactive) |
| COC(=O)C1SCC2C(=O)N(Cc3cccc(C)c3)CC(=O)N21 (stereo not drawn) | 0.26% (inactive) |
| CN1C(=S)SC(C)(C)C1(C)NO (stereo not drawn) | -6.1% (inactive) |
| O=C(CSc1nccn1Cc1ccccc1)Nc1ccccc1 | -2.04% (inactive) |
| CN(C)N1C(N)=C(C#N)C(c2ccc3c(c2)OCO3)C2=C1CC(C)(C)CC2=O (stereo not drawn) | -10.5% (inactive) |
| c1ccc(-c2nc(NCC3CCCO3)c3ccccc3n2)nc1 (stereo not drawn) | 2.1% (inactive) |
| CC(C)Oc1ccc(-c2nc(NCC3CCCO3)c3ccccc3n2)cc1 (stereo not drawn) | -13.6% (inactive) |
| O=C(CN1CCN(c2ccc([N+](=O)[O-])cc2Cl)CC1)N1CCOCC1 | 2.81% (inactive) |
| CC[N+](C)(C)CCN(Cc1ccc(Cl)cc1)c1ccccn1 | 1.18% (inactive) |
| COc1ccc(CN(CCN(C)C)c2ccccn2)cc1 | -13% (inactive) and 6.04% (inactive) |
| CCC(=O)N1CCc2cc(S(=O)(=O)NC(Cc3ccccc3)C(=O)O)ccc21 (stereo not drawn) | -1.37% (inactive) |
| Cc1nc(C(=O)NCCCO)cc2c1[nH]c1ccccc12 | -6.79% (inactive) |
| Cc1ccc(S(=O)(=O)N(CC(=O)NCc2ccncc2)Cc2ccc(F)cc2)cc1 | 3.98% (inactive) |
| COc1ccc2[nH]cc(/C=N/NS(=O)(=O)c3ccc(C)cc3)c2c1 | 15.2% (inactive) |
| NC(=S)N/N=C/c1c[nH]c2ccc(OCc3ccccc3)cc12 | -7.88% (inactive) |
| CSc1cccc(NC(=O)CCCOc2ccc(Cl)cc2C)c1 | -5.44% (inactive) |
